Where “and” joins values, the source holds several entries; their conditions need not be identical. Identical values can stand only once. Compounds without any hit were thinned out: in the full panel of roughly 83,000, 20% have a hit.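 How to read the values: 0–100, growth inhibition (40 = 60% inhibited); 0, no net growth; -100 to 0, cell death (-40 = 40% of starting cells died; -100 = all dead).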 A number with no mark means an inactive call. Calls of active or inactive are those of the source. How the source made its calls: active means growth percent below 10; inactive means the rest.
The compounds below were run on HL-60(TB) leukemia (assay: NCI-60 one-dose screen, 48 h (100 = growth as untreated, 0 = no growth, -100 = all killed)). Conditions: 10 µM unless noted.
In the case of Cn1c2ccccc2c2nnc(NCCCCO)nc21, the growth is reported as 139%. With CC[C@H](C)C(=O)O[C@H]1CCC=C2C=C[C@H](C)C(CCC3C[C@@H](O)CC(=O)O3)[C@H]21 (some centres undefined) the growth was 97.8%. In the case of NC(=O)CSSCC(N)=O, the growth is reported as 9.36% (active). Work on COc1cc(/C=C/c2cc(/C=C/c3ccc(O)c(OC)c3)n(-c3c(Cl)cccc3Cl)c(=O)n2)ccc1O yielded a growth of 13.5%. CCN(CC)CCCC(CNc1ccnc2cc(Cl)ccc12)c1ccc(Cl)cc1 (centres undefined) was tested, and the growth was -40.4% (active) and -71% (active). For CC(C)OC(=O)Nn1cnc2ccccc21, the growth was 96.5%. In the case of Clc1ccc2c(NCCNc3nc(N4CCCCC4)nc4ccccc34)ccnc2c1, the growth is reported as -61.2% (active). [2H]c1nc(Nc2ncc(F)c(-c3cc(F)c4nc(C)n(C(C)C)c4c3)n2)c([2H])c([2H])c1CN1CCN(C([2H])([2H])C([2H])([2H])[2H])CC1 gave a growth of 34.6%. In the case of OCc1c(-c2ccccc2)nc2sccn12, the growth is reported as 130%. Compound COc1cc(C2CC(=O)c3c(C)nn(-c4nc5ccccc5[nH]4)c3C2)cc(OC)c1OC (centres undefined) has a growth of 132%. CC(=O)c1cccc(NS(=O)(=O)c2cccc(C(=O)Nc3ccc(Br)cc3)c2)c1 was tested, and the growth was 48.7% [25 µM]. CC1CCCC(=O)O1 (centres undefined) was tested, and the growth was 102% and 119%. In the case of O=C1c2cccnc2C(=O)c2c1c(C(=O)OCCN1CCCCC1)c1ccccn21, the growth is reported as -46.5% (active). CCOC(=O)C1=C(C)NC(C)=C(C(=O)OCC)C1 was tested, and the growth was 110% and 102%. COc1ccc(-c2cc(-c3cn(-c4cccc(Cl)c4)nc3-c3ccc(OC)cc3)[nH]c(=S)n2)cc1 was tested, and the growth was 60.4%. COc1ccc(Cl)cc1NC(=O)c1cc2c([nH]1)-c1nc(NC(=O)C(C)(C)C)sc1CC2 was tested, and the growth was 60.9%. OC(c1ccccc1)C(NC(Cc1ccccc1)c1ccccc1)c1ccccc1 (centres undefined) showed a growth of 112%. For O=C(CCl)N(O)c1ccc(/C=C/c2ccccc2)cc1, the growth was 69.4% and 51%. With CC1(C)CC[C@]2(C(N)=O)CC[C@]3(C)C(=CC[C@@H]4[C@@]5(C)C/C(=C/c6ccncc6)C(=O)C(C)(C)[C@@H]5CC[C@]43C)[C@@H]2C1 the growth was -19.2% [100 µM] (active). With CCCCNC(=O)Oc1ccc(/C(=C(/CC)Cc2ccccc2)c2ccc(OCCN3CCCCCC3)cc2)cc1 the growth was -12.8% (active). Compound Cc1noc(C)c1C(=O)OCc1coc2ccccc2c1=O has a growth of 12.4%. CC(=O)c1c(O)cc2c3c1OC(C)(C)C1CCC(C)(CC31)O2 (centres undefined) showed a growth of 89.2%. Work on COc1ccc(\C=N/N=C(N)/C(N)=N\N=C/c2ccc(OC)cc2)cc1 yielded a growth of 91.5%. For C/C(=N\NC(N)=S)c1nc2ccc(Cl)cc2[nH]1, the growth was 29.5%. Compound O=[N+]([O-])c1ccc(C2N(Cc3ccc(Cl)cc3)CCN2Cc2ccc(Cl)cc2)cc1 has a growth of 86.9%. Compound C=CCN(/C=C/CN(CC=C)CC=C)CC=C has a growth of 102%. CN(C)c1ncnc2c1nnn2C1OC(CO)C(O)C1O (centres undefined) was tested, and the growth was 4.4% (active). In the case of COc1ccc2c(c1)CC[C@H](O)/C2=C/c1cc(OC)c(OC)c(OC)c1, the growth is reported as -20.2% (active). CCCN1CCN(c2ccc3nc(-c4ccc5nc(-c6ccc(C(F)(F)F)cc6)[nH]c5c4)[nH]c3c2)CC1 was tested, and the growth was -40.7% (active). Work on COc1cccc(NC(=O)[C@H](C(C)C)n2c(=O)[nH]c3ccccc3c2=O)c1 yielded a growth of 86.2%. c1coc(-c2c3ccc(=[N+]4CCCCC4)cc-3oc3cc(N4CCCCC4)ccc23)c1 was tested, and the growth was -57.5% (active). With O=C(C=P(c1ccccc1)(c1ccccc1)c1ccccc1)c1ccc(Br)cc1 the growth was 8.84% (active). COc1cc(NCCN=C(N)NC(N)=NC(C)C)c2ncccc2c1 was tested, and the growth was 74.8%. For O=C(N/N=C/c1ccc(F)cc1)c1ccc(C(F)(F)F)nc1Nc1cccc(C(F)(F)F)c1, the growth was -37.2% (active). Compound CC(C)[C@@H]1CC[C@@H]2[C@@H]1[C@H](OC(=O)/C=C/c1ccccc1)[C@]1(C(C)C)C[C@@H](OC(=O)CO)[C@@]2(C)O1 has a growth of 84.6%. With CCC1(C(N)=O)CC2C=CC1CC2 (centres undefined) the growth was 110%. Compound O=C(Nc1cccc2[nH]c(C(F)(F)F)nc12)c1cc(Cl)ccc1Cl has a growth of 36.4%. For Cc1ncc(CO)c(C(=O)O)c1O, the growth was 84.2%. COc1ccccc1NC(=O)c1sc2nc3c(cc2c1N)C(=O)CCC3 was tested, and the growth was 98.6%.
